# Measurements published in PubChem BioAssay (NCATS).
# Inconclusive results are not listed. Activity calls are given as the source filed them. Calls follow the shape of the dose curve; as a rule, active = well fitted inhibition curve with a large enough effect; inconclusive = small, poorly fitted or top-dose-only effect; inactive = flat fitted curve, though single readings scatter.
# Tested on: HaCat
# Test: Cytotoxic Profiling of Annotated Libraries Using Quantitative High-Throughput Screening (AID 1296008); also: nearly all actives have a fitted effect of over 60% in size
# Details: Five cell lines viability, CellTiter-Glo ATP luminescence, 48-72 h; max response: hits give low values
# Method in brief: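 Cells exposed to compounds for 48 or 72 hr at 37 degrees Celsius. Viability read as ATP-coupled luminescence with CellTiter-Glo after 10 min at room temperature.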
# % is scaled to controls: 0 for no effect and ±100 for the full control effect; potency is read from the fitted curve at half-maximal effect.
Structure (SMILES),max response,Potency,outcome
CCCN(CCC)C(=O)Cc1c(-c2ccc(Cl)cc2)nc2ccc(Cl)cn12,-9.95% (inactive),–,–
COc1cccc2c1C(=O)c1c(O)c3c(c(O)c1C2=O)C[C@@](O)(C(=O)CO)CC3OC1CC(N2CCOC(OC)C2)C(O)C(C)O1 (stereo not given in full),–,21.1 nM (active),–
ClCCN1CCCC1,–,–,inactive
CN1CC[C@]23c4c5ccc(O)c4O[C@H]2[C@@H](O)C=C[C@H]3[C@H]1C5,–,–,inactive
COc1cc(CC(C)N)cc(OC)c1OC (stereo not given),2.22% (inactive),–,–
C=CCC1([C@H](C)CCC)C(=O)NC(=O)NC1=O,-2.25% (inactive),–,–
COc1cc(CCN)cc(OC)c1OC,-15.9% (inactive),–,–
CNC(C)(C)Cc1ccccc1,–,–,inactive
COC(=O)[C@@H](N)CCCN/C(N)=N/[N+](=O)[O-],-19.5% (inactive),–,–
O=c1[nH]c2ccccc2n1C1CCNCC1,3.09% (inactive),–,–
Cc1ncsc1CCCl,-12.7% (inactive),–,–
CC(C(=O)c1ccccc1)N(C)C (stereo not given),–,–,inactive
CC(C)C[C@H](CN)CC(=O)O,-0.0678% (inactive),–,–
COc1c2c(cc3c1OCO3)CCN(C)C2,-2.59% (inactive),–,–
CCN(CCO)CCn1c(Cc2ccccc2)nc2c1c(=O)n(C)c(=O)n2C,–,–,inactive
